Among the test systems are DU-145 prostate; K-562 leukemia; MALME-3M melanoma; MDA-MB-231 breast; RXF 393 renal; SF-268 CNS; SF-295 CNS; UACC-257 melanoma; M14 melanoma; HCT-15 colon; HT29 colon; SNB-75 CNS; SNB-19 CNS; U251 CNS; PC-3 prostate; SK-MEL-5 melanoma; UACC-62 melanoma; LOX IMVI melanoma; SK-MEL-28 melanoma.
Holding throughout (assay): NCI-60 one-dose screen, 48 h (100 = growth as untreated, 0 = no growth, -100 = all killed)
Holding throughout (details): 10 µM unless noted

The panel holds about 83,000 compounds, 20% with a hit somewhere; the sample as a whole holds those more often.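 Compound tested at a single concentration for 48 hours in 96-well plates; a percent growth value below 10 was scored as active.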 Values without a mark were called inactive. Calls of active or inactive are those of the source.

On to `CC(=O)Oc1ccc(Nc2c3ccccc3nc3ccccc23)cc1`, for which the growth was 8.74% (active) in the assay on DU-145 prostate; 6.78% (active) in the assay with K-562 leukemia; -33.2% (active) in the assay on MALME-3M melanoma; 23.6% with MDA-MB-231 breast; -2.55% (active) in the assay on RXF 393 renal; 22% in the assay with SF-268 CNS. The growth in the assay with SF-295 CNS is -21.8% (active); with UACC-257 melanoma, -25.7% (active); in the assay on M14 melanoma, 20.7%; in the assay with HCT-15 colon, 1.67% (active); with HT29 colon, -38.4% (active); in the assay with SNB-75 CNS, 2.16% (active). In addition, the growth in the assay on SNB-19 CNS was 16.1%; with U251 CNS it was 8.7% (active); with PC-3 prostate, 7.48% (active); in the assay with SK-MEL-5 melanoma it was -73.2% (active); with UACC-62 melanoma, -45.3% (active); in the assay with LOX IMVI melanoma, -34.8% (active). Moreover, the growth in the assay with SK-MEL-28 melanoma was 25.8%.
With `CSc1ccc(N=C=C(c2ccccc2)c2ccccc2)cc1`, the growth was 109% in the assay on DU-145 prostate; 60.4% with K-562 leukemia; 105% with MALME-3M melanoma; 84.7% in the assay with MDA-MB-231 breast; 105% in the assay on RXF 393 renal; 95.8% in the assay on SF-268 CNS. In addition, the growth in the assay on SF-295 CNS was 96.1%; in the assay on UACC-257 melanoma, 93.3%; in the assay with M14 melanoma, 80.4%; in the assay on HCT-15 colon, 87.3%; with HT29 colon, 87.3%; with SNB-75 CNS, 84.7%. The growth with SNB-19 CNS was 91.7%; with U251 CNS, 86.4%; with PC-3 prostate, 84.6%; in the assay on SK-MEL-5 melanoma, 99.6%; with UACC-62 melanoma, 83.1%; in the assay on LOX IMVI melanoma, 70.2%. Also, the growth in the assay with SK-MEL-28 melanoma was 99.2%.
With `COC(=O)[C@@H]1CC[C@]2(C)[C@H](CC[C@@H]3O[C@@]32C)[C@@]1(C)CC(=O)c1ccoc1`, the growth in the assay with DU-145 prostate was 112%; in the assay with K-562 leukemia, 100%; in the assay on MALME-3M melanoma, 97.7%; in the assay on MDA-MB-231 breast, 88.3%; in the assay on RXF 393 renal it was 111%; in the assay with SF-268 CNS it was 103%. Besides, the growth with SF-295 CNS was 104%; with UACC-257 melanoma, 88.4%; with M14 melanoma, 108%; with HCT-15 colon, 103%; with HT29 colon, 93.2%; in the assay with SNB-75 CNS, 114%. The growth was 91.1% in the assay on SNB-19 CNS; 91.8% in the assay with U251 CNS; 86% with PC-3 prostate; 97.4% with SK-MEL-5 melanoma; 89.5% with UACC-62 melanoma; 98.6% with LOX IMVI melanoma. Also, the growth in the assay on SK-MEL-28 melanoma was 104%.
Take `COc1cnc2c(c1)C(=O)c1c-2n(CCCN2CCNCC2)c(=O)c2cc([N+](=O)[O-])ccc12`: the growth is -85.1% (active) in the assay on DU-145 prostate; -50.1% (active) in the assay with K-562 leukemia; -71.4% (active) with MALME-3M melanoma; -77.4% (active) in the assay on MDA-MB-231 breast; 0.0319% (active) in the assay on RXF 393 renal; -66.6% (active) with SF-268 CNS. In addition, the growth in the assay on SF-295 CNS was -14.7% (active); in the assay with UACC-257 melanoma, 46.3%; in the assay on M14 melanoma it was -83.1% (active); with HCT-15 colon it was -80.7% (active); in the assay with HT29 colon, -80% (active); with SNB-75 CNS it was 2.92% (active). The growth was -40.7% (active) in the assay with SNB-19 CNS; -93.3% (active) in the assay with U251 CNS; -82.3% (active) with PC-3 prostate; -7.99% (active) in the assay on SK-MEL-5 melanoma; -82% (active) in the assay with UACC-62 melanoma; -86.5% (active) in the assay with LOX IMVI melanoma. Also, in the assay with SK-MEL-28 melanoma, the growth is -76.6% (active).
Regarding `Cn1c(=O)c2c(ncn2CC[N+](C)(C)C)n(C)c1=O`, the growth in the assay on DU-145 prostate was 104%; in the assay on K-562 leukemia, 92.1%; in the assay with MALME-3M melanoma it was 105%; in the assay with MDA-MB-231 breast, 104%; in the assay on RXF 393 renal it was 111%; in the assay with SF-268 CNS it was 98.6%. The growth was 103% in the assay on SF-295 CNS; 94.4% with UACC-257 melanoma; 103% with M14 melanoma; 112% in the assay on HCT-15 colon; 93.8% in the assay on HT29 colon; 90.9% in the assay on SNB-75 CNS. For the same compound, the growth with SNB-19 CNS is 101%; in the assay on U251 CNS, 101%; with PC-3 prostate it was 94.5%; with SK-MEL-5 melanoma, 102%; in the assay with UACC-62 melanoma, 86.9%; with LOX IMVI melanoma, 99.6%. Moreover, in the assay with SK-MEL-28 melanoma, the growth was 106%.
For `CNCc1cccc2c1OCCOCCOCCN(C)S(=O)(=O)c1ccc(cc1)-c1cnc(N)c(n1)C(=O)N2`, the growth in the assay on DU-145 prostate was 47.4%; in the assay on K-562 leukemia it was 1.1% (active); in the assay on MALME-3M melanoma, 9.53% (active); in the assay on MDA-MB-231 breast, 69.1%; in the assay with RXF 393 renal it was -54.8% (active); with SF-268 CNS, 69.4%. The growth in the assay on SF-295 CNS is 87.6%; with UACC-257 melanoma it was 63.4%; with M14 melanoma, 37.3%; in the assay on HCT-15 colon it was 11.4%; in the assay on HT29 colon, 13.2%; in the assay on SNB-75 CNS, 33.2%. Further, the growth in the assay with SNB-19 CNS is 93.3%; in the assay with U251 CNS, 12.8%; in the assay with PC-3 prostate, 54.1%; in the assay on SK-MEL-5 melanoma, 82.5%; in the assay on UACC-62 melanoma, 29.4%; in the assay with LOX IMVI melanoma, -16% (active). Moreover, the growth with SK-MEL-28 melanoma was 68%.
For `CC(=O)C1=C(O)C=C2Oc3c(C(=O)/C=C/c4cc(Cl)cc(Cl)c4)c(O)c(C)c(O)c3[C@]2(C)C1=O`, the growth is -3.76% (active) with DU-145 prostate; -16.2% (active) in the assay with K-562 leukemia; -62.4% (active) in the assay with MALME-3M melanoma; -30.9% (active) in the assay with MDA-MB-231 breast; -40.4% (active) with RXF 393 renal; -21.4% (active) with SF-268 CNS. The growth in the assay on SF-295 CNS is -18.7% (active); in the assay on UACC-257 melanoma, -19.6% (active); in the assay with M14 melanoma, -32.8% (active); in the assay with HCT-15 colon it was -35.5% (active); with HT29 colon, -23.5% (active); with SNB-75 CNS, -39.9% (active). Also, the growth in the assay on SNB-19 CNS was -24.4% (active); in the assay with U251 CNS, -29.9% (active); in the assay on PC-3 prostate, -21.1% (active); in the assay with SK-MEL-5 melanoma, -89.2% (active); in the assay on UACC-62 melanoma, -71.2% (active); in the assay with LOX IMVI melanoma, -54% (active). Moreover, the growth with SK-MEL-28 melanoma is -36.1% (active).
For the compound `C=C1CCC2C3(C)COC(c4ccc(SC)cc4)OC3CCC2(C)C1C/C=C1/C(=O)OCC1O` (configuration not stated), the growth with DU-145 prostate is 88.1%; in the assay with K-562 leukemia it was 20.1%; in the assay on MALME-3M melanoma, 100%; in the assay with MDA-MB-231 breast, 87.9%; in the assay on RXF 393 renal it was 42.6%; in the assay with SF-268 CNS it was 88.7%. The growth in the assay on SF-295 CNS is 81.9%; in the assay with UACC-257 melanoma it was 91.5%; in the assay with M14 melanoma, 69.3%; with HCT-15 colon, 68.7%; in the assay with HT29 colon, 34.4%; in the assay on SNB-75 CNS, 73%. Further, the growth with SNB-19 CNS was 109%; with U251 CNS, 60.7%; in the assay with PC-3 prostate, 57.6%; with SK-MEL-5 melanoma, 65.3%; in the assay with UACC-62 melanoma it was 66.3%; in the assay on LOX IMVI melanoma, 23.3%. Moreover, the growth in the assay with SK-MEL-28 melanoma was 104%.
